Assay results from PubChem BioAssay AID743482 (Broad Institute, 2014).
Values without a mark were called inactive.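 Rule for the calls: active = falling viability signal whose fitted half-maximal concentration is at most twice the highest tested dose; inconclusive = flat fit with a moderate drop, or a poor curve fit; inactive = the rest.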

Test: HepG2 viability loss by ATP level – cell-based, CellTiter-Glo luminescence, dry powder, cytotoxicity control, dose response (AID 743482)
Conditions: 72 h; series mostly up to 26 µM; activity change, negative = cytotoxicity: at the top concentration

Row | SMILES | activity change, negative = cytotoxicity
1 | C[C@H](CO)N1C[C@H](C)[C@H](CN(C)C(=O)Nc2ccc(C(F)(F)F)cc2)OCCCC[C@H](C)Oc2ccc(NC(=O)NC3CCCCC3)cc2C1=O | -0.944%
2 | C[C@H](CO)N1C[C@H](C)[C@H](CN(C)C(=O)Nc2ccc(F)cc2)OCCCC[C@H](C)Oc2ccc(NC(=O)Nc3ccc(F)cc3)cc2C1=O | 19.8%
3 | C[C@H](CO)N1C[C@H](C)[C@H](CN(C)C(=O)Nc2ccc3c(c2)OCO3)OCCCC[C@H](C)Oc2ccc(NC(=O)C3CCCCC3)cc2C1=O | 26.9%
4 | C[C@H](CO)N1C[C@H](C)[C@H](CN(C)C(=O)Nc2cccc3ccccc23)OCCCC[C@H](C)Oc2ccc(NC(=O)c3ccccc3)cc2C1=O | 22.5%
5 | C[C@@H]1CN([C@H](C)CO)C(=O)c2cc(NC(=O)C3CCCCC3)ccc2O[C@@H](C)CCCCO[C@@H]1CN(C)C(=O)Nc1cccc2ccccc12 | -11.1%
6 | C[C@H](CO)N1C[C@H](C)[C@H](CN(C)C(=O)Nc2ccc(Cl)cc2)OCCCC[C@H](C)Oc2ccc(NC(=O)C3CCCCC3)cc2C1=O | -1.97%
7 | C[C@@H]1CCCCO[C@@H](CN(C)C(=O)Nc2cccc3ccccc23)[C@H](C)CN([C@H](C)CO)C(=O)c2cc(NC(=O)C3CCCCC3)ccc2O1 | 2.79%
8 | C[C@H](CO)N1C[C@H](C)[C@H](CN(C)C(=O)Nc2ccc(C(F)(F)F)cc2)OCCCC[C@H](C)Oc2ccc(NC(=O)CCC(F)(F)F)cc2C1=O | 27.6%
9 | C[C@H](CO)N1C[C@H](C)[C@H](CN(C)C(=O)Nc2cccc(F)c2)OCCCC[C@H](C)Oc2ccc(NC(=O)C3CCCCC3)cc2C1=O | 6.51%
10 | C[C@H](CO)N1C[C@H](C)[C@H](CN(C)C(=O)Nc2cccc3ccccc23)OCCCC[C@H](C)Oc2ccc(NC(=O)C3CCCCC3)cc2C1=O | 27%
11 | C[C@H]1CCCCO[C@@H](CN(C)C(=O)Nc2ccc(C(F)(F)F)cc2)[C@@H](C)CN([C@@H](C)CO)C(=O)c2cc(NC(=O)CCC(F)(F)F)ccc2O1 | 8.98%
12 | C[C@@H]1CN([C@@H](C)CO)C(=O)c2cc(NC(=O)C3CCCCC3)ccc2O[C@@H](C)CCCCO[C@@H]1CN(C)C(=O)Nc1cccc2ccccc12 | -1.51%
13 | C[C@H]1CCCCO[C@@H](CN(C)C(=O)Nc2cccc3ccccc23)[C@@H](C)CN([C@@H](C)CO)C(=O)c2cc(NC(=O)C3CCCCC3)ccc2O1 | 11.6%
14 | C[C@H]1CCCCO[C@H](CN(C)C(=O)Nc2cccc3ccccc23)[C@@H](C)CN([C@@H](C)CO)C(=O)c2cc(NC(=O)C3CCCCC3)ccc2O1 | -1.46%
15 | C[C@H]1CCCCO[C@@H](CN(C)C(=O)Nc2ccccc2)[C@@H](C)CN([C@@H](C)CO)C(=O)c2cc(NC(=O)NC3CCCCC3)ccc2O1 | 47.5%
16 | C[C@H](CO)N1C[C@H](C)[C@H](CN(C)C(=O)Nc2ccccc2)OCCCC[C@H](C)Oc2ccc(NC(=O)Nc3ccccc3)cc2C1=O | 37.9%
17 | C[C@@H]1CCCCO[C@H](CN(C)C(=O)Nc2cccc3ccccc23)[C@H](C)CN([C@@H](C)CO)C(=O)c2cc(NC(=O)C3CCCCC3)ccc2O1 | 10.5%
18 | C[C@H](CO)N1C[C@H](C)[C@H](CN(C)C(=O)Nc2ccc(F)cc2)OCCCC[C@H](C)Oc2ccc(NC(=O)Nc3ccccc3)cc2C1=O | 25.8%
19 | COc1ccc(NC(=O)N(C)C[C@@H]2OCCCC[C@H](C)Oc3ccc(NC(=O)C4CCCCC4)cc3C(=O)N([C@H](C)CO)C[C@@H]2C)cc1 | 1.76%
20 | C[C@@H]1CCCCO[C@H](CN(C)C(=O)Nc2cccc3ccccc23)[C@@H](C)CN([C@@H](C)CO)C(=O)c2cc(NC(=O)C3CCCCC3)ccc2O1 | 54.1%
21 | COc1ccc(S(=O)(=O)N(C)C[C@@H]2OCCCC[C@H](C)Oc3ccc(NS(=O)(=O)c4ccc(F)cc4)cc3C(=O)N([C@@H](C)CO)C[C@@H]2C)cc1 | 3.65%
22 | C[C@@H]1CCCCO[C@@H](CN(C)C(=O)Nc2cccc3ccccc23)[C@@H](C)CN([C@H](C)CO)C(=O)c2cc(NC(=O)C3CCCCC3)ccc2O1 | 16.7%
23 | C[C@H](CO)N1C[C@H](C)[C@H](CN(C)C(=O)Nc2ccc(F)cc2)OCCCC[C@H](C)Oc2ccc(NC(=O)C3CCC3)cc2C1=O | 10.1%
24 | COc1ccc(NC(=O)N(C)C[C@@H]2OCCCC[C@H](C)Oc3ccc(NC(=O)NC4CCCCC4)cc3C(=O)N([C@H](C)CO)C[C@@H]2C)cc1 | 37.9%
25 | C[C@H]1CCCCO[C@@H](CN(C)C(=O)Nc2ccc(F)cc2)[C@@H](C)CN([C@@H](C)CO)C(=O)c2cc(NC(=O)C3CCCCC3)ccc2O1 | 50.6%
26 | C[C@@H]1CCCCO[C@@H](CN(C)C(=O)Nc2cccc3ccccc23)[C@@H](C)CN([C@@H](C)CO)C(=O)c2cc(NC(=O)C3CCCCC3)ccc2O1 | 22%
